Results: the supplement of paper PMC4723716
± gives the uncertainty stated by the source. In all, about 9,900 compounds were measured (“viability index relative to DMSO control”: median about 1, lowest 2% from about 0.85 on). The sample holds the lowest values, similar compounds and a random draw of the others, so the mix is not that of the screen.

Test system: Plasmodium falciparum NF54 stage V gametocytes
Test: viability index relative to DMSO control (fraction); higher = less gametocyte killing
Conditions: 2.5 µM, incubation time: 72 h
How it was run: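 Gametocytes (P. falciparum NF54, stage V) were treated with compound at 2.5 µM for 72 hr at 37°C in low oxygen, in serum-free medium at 0.75% gametocytemia and 1.25% hematocrit. Counts of 20–70 µm2 red particles, taken from one field per well after MitoTracker Red CMXRos with saponin, were divided by the plate mean of solvent-only wells. This ratio is the viability index.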

[1] = library set: Broad Institute DOS
[2] = library set: Broad Institute Blood Stage

Row | SMILES | viability index [1] | viability index [2]
1 | COc1ccc2c3c([C@@H](CO)N(C[C@]33CN(Cc4ccccc4F)C3)C(=O)Nc3ccc(F)cc3)n(C)c2c1 | 0.791 ± 0.066 | –
2 | O=C([C@@H]1[C@@H](CO)[C@@H]2Cn3c(ccc(C4=CCCC4)c3=O)[C@H]1N2C(=O)c1cccnc1)N1CCOCC1 | 1.08 ± 0.038 | –
3 | C[C@H](CO)N1C[C@H](C)[C@@H](CN(C)S(=O)(=O)c2ccccc2F)Oc2ncc(/C=C/c3ccccc3)cc2C1=O | 1.05 ± 0.049 | –
4 | Cc1cccc(S(=O)(=O)N2CC[C@H]3[C@H](CO)Nc4ccc(-c5ccccc5F)cc4[C@H]32)c1 | 1.08 ± 0.023 | –
5 | C[C@H](CO)N1C[C@H](C)[C@@H](CN(C)C(=O)Nc2ccc(-c3ccccc3)cc2)OCc2ccccc2-c2ccccc2C1=O | 1.019 ± 0.0076 | –
6 | COc1ccc(C(=O)Nc2ccc3c(c2)C(=O)N(C)[C@@H]2CC[C@@H](CC(=O)NCC4CC4)O[C@@H]2CO3)cc1 | 1.03 ± 0.11 | –
7 | C[C@@H]1CN([C@@H](C)CO)C(=O)c2ccccc2-c2ccccc2CO[C@@H]1CN(C)C(=O)Nc1ccc(-c2ccccc2)cc1 | 0.977 ± 0.016 | –
8 | COc1ccc(S(=O)(=O)Nc2ccc3c(c2)C(=O)N([C@@H](C)CO)C[C@@H](C)[C@H](CN(C)S(=O)(=O)c2ccc(Cl)cc2)OCCCC[C@H](C)O3)cc1 | 0.9073 ± 0.0032 | –
9 | O=S(=O)(c1cccc(F)c1)N1CC[C@H]2[C@H](CO)Nc3ccc(C#Cc4ccccc4F)cc3[C@H]21 | 1.1 ± 0.012 | –
10 | O=C(Nc1ccccc1)N1CC(=O)N2[C@H](CO)[C@H](c3ccc(C#CC4CCCCC4)cc3)[C@@H]2C1 | 0.96 ± 0.031 | –
11 | COc1ccc(cc1)S(=O)(=O)N1C[C@@]2(C1)CN([C@H](CO)c1c2c2ccc(OC)cc2n1C)C(=O)CN(C)C | 0.841 ± 0.028 | –
12 | COc1ccc(S(=O)(=O)N(C)C[C@@H]2OCc3ccccc3-c3c(n(C)c4ccccc34)C(=O)N([C@@H](C)CO)C[C@@H]2C)cc1 | – | 0.936 ± 0.044
13 | CCNC(=O)C[C@@H]1CC[C@H]2[C@@H](COC[C@H](O)CN2C(=O)c2ccccn2)O1 | 1.14 ± 0.062 | –
14 | C[C@H](CO)N1C[C@H](C)[C@H](CN(C)C(=O)c2ccccc2)Oc2ncc(C#Cc3ccccc3)cc2C1=O | 0.829 ± 0.086 | –
15 | COCC(=O)Nc1ccc2c(c1)C(=O)N(C)[C@H]1CC[C@@H](CC(=O)NC3Cc4ccccc4C3)O[C@@H]1CO2 | 1.16 ± 0.13 | –
16 | COc1cccc(S(=O)(=O)N(C)C[C@@H]2Oc3ncc(C#Cc4ccc(OC)c(OC)c4)cc3C(=O)N([C@H](C)CO)C[C@@H]2C)c1 | – | 1.01 ± 0.04
17 | C[C@@H]1CN([C@@H](C)CO)C(=O)c2cc(NC(=O)Nc3ccccc3)ccc2O[C@@H](C)CCCCO[C@H]1CN(C)C(=O)Nc1ccccc1 | 1.11 ± 0.13 | –
18 | COc1ccc(-c2ccccc2[C@@H]2[C@@H](CO)N(C(=O)C3CCC3)[C@H]2C#N)cc1 | 1.17 ± 0.15 | –
19 | Cc1ccc(S(=O)(=O)Nc2ccc3c(c2)C(=O)N(C)[C@@H]2CC[C@H](CC(=O)NCCc4ccncc4)O[C@H]2CO3)cc1 | 1.04 ± 0.026 | –
20 | C[C@@H]1CN([C@@H](C)CO)C(=O)c2ccccc2-c2ccccc2CO[C@H]1CN(C)Cc1ccccc1C(F)(F)F | 0.883 ± 0.044 | –

Row | SMILES | viability index [1] | viability index [2]
21 | CN(C)C(=O)C[C@@H]1C=C[C@H](NC(=O)c2ccc(F)cc2)[C@@H](CO)O1 | 1.11 ± 0.097 | –
22 | C[C@H]1CN([C@@H](C)CO)C(=O)c2cc(/C=C/c3ccccc3)cnc2O[C@@H]1CN(C)S(=O)(=O)c1ccccc1F | 1.03 ± 0.082 | –
23 | CCCN(C)C[C@H]1OCc2ccccc2-c2ccccc2C(=O)N([C@@H](C)CO)C[C@H]1C | 0.89 ± 0.011 | –
24 | CO[C@H](CN(C)Cc1ccc2c(c1)OCO2)[C@H](C)CN(C(=O)c1ccccc1)[C@@H](C)CO | 1.067 ± 0.0074 | –
25 | C[C@H]1CN([C@@H](C)CO)C(=O)c2cc(/C=C/c3ccccc3)cnc2O[C@@H]1CN(C)C(=O)C1CCCCC1 | – | 0.643 ± 0.072
26 | C/C=C/c1ccc([C@H]2[C@@H](CO)N(c3nc(CC)cs3)[C@H]2C#N)cc1 | 1.09 ± 0.035 | –
27 | O=C(c1ccc2c(c1)OCO2)N1C[C@@H]2N[C@H](C1)[C@@H]2c1ccc(/C=C/c2ccccc2)cc1 | 0.731 ± 0.086 | –
28 | O=C(C[C@H]1CC[C@@H]2[C@H](COC[C@@H](O)CN2S(=O)(=O)c2ccc(F)cc2)O1)NCCN1CCCCC1 | 1.113 ± 0.0099 | –
29 | N#C[C@@H]1[C@H](c2ccccc2C2=CCCCC2)[C@H](CO)N1C(=O)CN1CCOCC1 | 1.17 ± 0.13 | –
30 | COc1ccc(S(=O)(=O)N(C)C[C@H]2Oc3c(NC(=O)c4nc5ccccc5s4)cccc3C(=O)N([C@H](C)CO)C[C@H]2C)cc1 | 1.03 ± 0.022 | –
31 | COc1cccc(-c2ccccc2[C@@H]2[C@H](C#N)N(C(=O)c3ccccn3)[C@H]2CO)c1 | 1.1 ± 0.072 | –
32 | O=C(c1ccc2c(c1)OCO2)N1C[C@@H]2N[C@H](C1)[C@H]2c1ccc(/C=C/c2ccccc2)cc1 | 1.05 ± 0.017 | –
33 | COc1ccc(-c2ccc3c(c2)[C@@H]2[C@@H](CCN2C(=O)c2cccc(F)c2)[C@@H](CO)N3)cc1 | 0.996 ± 0.08 | –
34 | CCS(=O)(=O)Nc1ccc2c(c1)C(=O)N(C)[C@@H]1CC[C@H](CC(=O)NC3CCCCC3)O[C@@H]1CO2 | 0.905 ± 0.12 | –
35 | C[C@@H]1CN([C@@H](C)CO)C(=O)c2c(c3ccccc3n2C)-c2ccccc2CO[C@H]1CN(C)Cc1cccc(C(F)(F)F)c1 | 0.932 ± 0.15 | –
36 | COc1cccc(C#Cc2ccc([C@H]3[C@@H](C#N)N(C(=O)c4ccccn4)[C@@H]3CO)cc2)c1 | 1.098 ± 0.009 | –
37 | CN(C)CC(=O)N1[C@H](C(=O)Nc2nccs2)[C@@H](CO)[C@@H]2Cn3c(ccc(C4=CCCCC4)c3=O)[C@@H]21 | 1.02 ± 0.015 | –
38 | COCC(=O)N1CC(=O)N2[C@H](CO)[C@H](c3ccc(C#CC4CC4)cc3)[C@H]2C1 | 1.11 ± 0.027 | –
39 | Cc1ccc(S(=O)(=O)Nc2cccc3c2O[C@@H](CN(C)C(=O)Nc2ccc(C(F)(F)F)cc2)[C@@H](C)CN([C@H](C)CO)C3=O)cc1 | 1.08 ± 0.061 | –
40 | C[C@@H]1C/C=C/C[C@H](c2cccc(Cl)c2)NC(=O)[C@@H](Cc2ccccc2)N(C)C(=O)c2ccccc2O1.C[C@@H]1C/C=C\C[C@H](c2cccc(Cl)c2)NC(=O)[C@@H](Cc2ccccc2)N(C)C(=O)c2ccccc2O1 | 0.9516 ± 0.0088 | –

Row | SMILES | viability index [1] | viability index [2]
41 | CC(C)NC(=O)Nc1cccc2c1O[C@@H](CN(C)C(=O)Nc1ccccc1)[C@H](C)CN([C@H](C)CO)C2=O | 1.05 ± 0.17 | –
42 | COc1ccc(NC(=O)N2C[C@@]3(C2)CN([C@H](CO)c2c3c3ccc(OC)cc3n2C)C(=O)C2CCC2)cc1 | – | 0.841 ± 0.05
43 | CN(C)C(=O)c1cccc(-c2ccc3c(c2)[C@H]2[C@H](CCN2Cc2nccs2)[C@@H](CO)N3)c1 | 1.18 ± 0.023 | –
44 | Cc1cccc(-c2ccc([C@H]3[C@@H](CO)N4CCCCN(S(=O)(=O)c5ccccc5F)C[C@@H]34)cc2)c1 | 1 ± 0.044 | –
45 | C[C@@H]1CN([C@@H](C)CO)C(=O)c2cccc(NC(=O)c3nc4ccccc4s3)c2O[C@H]1CN(C)C(=O)Nc1ccc(C(F)(F)F)cc1 | – | 0.811 ± 0.058
46 | O=C(CN1CCOCC1)N1CC(=O)N2[C@H](C1)[C@H](c1ccc(C3=CCCCC3)cc1)[C@@H]2CO | 1.02 ± 0.035 | –
47 | COc1ccc2c3c([nH]c2c1)[C@H](CO)N(Cc1ccncc1)C[C@]31CN(C1)C(=O)CN(C)C | 1.04 ± 0.071 | –
48 | O=C(Nc1ccccc1F)N1CCCCN2[C@@H](CO)[C@@H](c3ccc(/C=C/c4ccccc4)cc3)[C@@H]2C1 | 0.8892 ± 0.0057 | –
49 | Cc1ccc(S(=O)(=O)N(C)C[C@@H]2OCc3ccccc3-c3c(n(C)c4ccccc34)C(=O)N([C@@H](C)CO)C[C@@H]2C)cc1 | – | 0.728 ± 0.062
50 | COc1ccccc1-c1ccc2n(c1=O)C[C@@H]1[C@@H](CO)[C@H](C(=O)N3CCOCC3)[C@H]2N1CC1CC1 | 1.04 ± 0.016 | –
51 | CS(=O)(=O)N1C[C@@H]2N[C@H](C1)[C@@H]2c1ccc(-c2ccccc2)cc1 | 0.706 ± 0.03 | –
52 | O=C(Cc1cccnc1)N1CC(=O)N2[C@H](CO)[C@@H](c3ccc(C4=CCCCC4)cc3)[C@H]2C1 | 0.9507 ± 0.0051 | –
53 | N#C[C@H]1[C@H](c2ccc(C#Cc3cccc(F)c3)cc2)[C@@H](CO)N1C(=O)C1CCOCC1 | 1.12 ± 0.025 | –
54 | C[C@H](CO)N1C[C@H](C)[C@@H](CN(C)S(=O)(=O)c2ccc(Cl)cc2)OCCCC[C@H](C)Oc2ccc(NC(=O)Nc3ccc(C(F)(F)F)cc3)cc2C1=O | 1.1 ± 0.11 | –
55 | C[C@H](CO)N1C[C@H](C)[C@@H](CN(C)C(=O)Nc2ccc(C(F)(F)F)cc2)Oc2c(NC(=O)c3ccc(-c4nccs4)cc3)cccc2C1=O | 0.953 ± 0.018 | –
56 | C[C@H]1CN([C@@H](C)CO)C(=O)c2cccc(NC(=O)C3CCOCC3)c2O[C@@H]1CN(C)C(=O)Nc1cccc2ccccc12 | 1.03 ± 0.11 | –
57 | O=C(C[C@H]1CC[C@H]2[C@@H](COC[C@@H](O)CN2S(=O)(=O)c2ccc(F)cc2)O1)NCCN1CCCCC1 | 1.01 ± 0.12 | –
58 | COc1ccccc1C#Cc1ccc([C@H]2[C@@H](CO)N(C(=O)C3CC3)[C@H]2C#N)cc1 | – | 0.849 ± 0.047
59 | N#C[C@@H]1[C@@H](c2ccc(C#CC3(O)CCCC3)cc2)[C@@H](CO)N1C(=O)C1CCCCC1 | 1.11 ± 0.019 | –
